Structures are written as SMILES. Results filed as inconclusive are left out. The source made the active and inactive calls. Calls follow the shape of the dose curve; as a rule, active = well fitted cell-killing curve with a large enough effect; inconclusive = small, poorly fitted or top-dose-only effect, or effect the other way; inactive = no such curve, though single readings can be large or run the other way.
Potency is read from the fitted curve at half-maximal effect.

The test in a line: Quantitative High-Throughput drug screen in 47 multiple myeloma cell lines against the NCATS MIPE library collection: XG1_PLB cell viability assay (AID 1919866). Also: nearly all actives have a fitted effect of over 35% in size. Conditions: CellTiter-Glo ATP, 48 h; series mostly up to 45.8 µM. From the text:
PI: Beverly A. Mock Ph.D.
Laboratory of Cancer Biology and Genetics,
Center for Cancer Research, National Cancer Institute,
National Institute of Health, Bethesda, Maryland
Drug resistance and disease progression are common in multiple myeloma (MM) patients, underscoring the need for new therapeutic combinations. […] We hypothesized that effective combinations would reduce MYC expression and enhance p16 activity. […] These preclinical data identify potentially useful drug combinations for evaluation in drug-resistant MM and reveal potential mechanisms of combined drug sensitivity.
Described herein is the primary MIPE qHTS used to cherrypick compounds. Validated compounds were then further tested for potential synergistic activiy.
[1] Peat TJ, Gaikwad SM, Dubois W, Gyabaah-Kessie N, Zhang S, Gorjifard S, Phyo Z, Andres M, Hughitt VK, Simpson RM, Miller MA, Girvin AT, Taylor A, Williams D, D'Antonio N, Zhang Y, Rajagopalan A, Flietner E, Wilson K, Zhang X, Shinn P, Klumpp-Thomas C, McKnight C, Itkin Z, Chen L, Kazandijian D, Zhang J, Michalowski AM, Simmons JK, Keats J, Thomas CJ, Mock BA. Drug combinations identified by high-throughput screening promote cell cycle transition and upregulate Smad pathways in myeloma. Cancer Lett. 2023 Aug 1;568:216284. doi: 10.1016/j.canlet.2023.216284. Epub 2023 Jun 24. PMID: 37356470; PMCID: PMC10408729.
SEQUENCE No. (e.g., 1, 2, 3, etc.); […] (e.g., Cells, Incubation, Reagent, etc.); VALUE and DESCRIPTION.
1; Cells; 5 uL; white, solid bottom 1536-well Greiner assay plate.
2; Compounds; 23 nL; Kalypsis pin tool (Wako USA) equipped with a 1536-well pin head to transfer to the assay plates.
3; Incubation; 48 hours; 37C incubation.
4; Reagent;5uL; CellTiter Glo (Promega).
5; Detector; 425V; Luminescence; Viewlux PerkinElmer.
NOTES (numbers refer to Sequence numbers above)
1. The cell-based screening methods employed in this study were like those previously published. Briefly, the corresponding myeloma cell lines were screened in 1,536-well plates with 500 cells, 5-uL per well for inhibition of cell viability (assessed by measuring ATP levels with CellTiterGlo).
2. NCATS MIPE 4.0 library of approved and investigational drugs were added using the Kalypsis pin tool. Wells treated with DMSO only for 100% viability and media only for 0% viability were used as controls.
3. The assay plates were covered and incubated for 48 hours in a 37C, 5% CO2 incubator with controlled humidity.
4. After 48 hours, CellTilter-GloTM luminescent substrate mix (Promega) reagent was added to the assay plate and plates we incubated for 5 min at room temperature.
5. Signal was measured as median relative luminescence units on a ViewLux (PerkinElmer) multiplate reader.
[1] Heske CM, Davis MI, Baumgart JT, Wilson K, Gormally MV, Chen L, Zhang X, Ceribelli M, Duveau DY, Guha R, Ferrer M, Arnaldez FI, Ji J, Tran HL, Zhang Y, Mendoza A, Helman LJ, Thomas CJ. Matrix Screen Identifies Synergistic Combination of PARP Inhibitors and Nicotinamide Phosphoribosyltransferase (NAMPT) Inhibitors in Ewing Sarcoma. Clin Cancer Res. 2017 Dec 1;23(23):7301-7311. doi: 10.1158/1078-0432.CCR-17-1121. Epub 2017 Sep 12. PMID: 28899971; PMCID: PMC6636827.
A general note: In ATP-based viability assays light output follows the ATP content of the culture.
On to `C=C1CCC2[C@](C)(CO)C(O)CC[C@]2(C)C1CC=C1C(=O)OCC1O` (stereo not given in full), for which the Potency result is “inactive”. On to `CN(N=O)C(=O)N[C@H]1C(O)OC(CO)[C@@H](O)[C@H]1O` (stereo not given in full), for which the Potency entry was “inactive”. With `CC(C(C)N1CC(=O)NC(=O)C1)N1CC(=O)NC(=O)C1` (stereo not given), the Potency entry is “inactive”. With `CN[C@H](CC(C)C)C(=O)N[C@H]1C(=O)N[C@@H](CC(N)=O)C(=O)N[C@@H]2C(=O)N[C@H]3C(=O)N[C@H](C(=O)N[C@H](C(=O)O)c4cc(O)cc(O)c4-c4cc3ccc4O)[C@H](O)c3ccc(c(Cl)c3)Oc3cc2cc(c3O[C@@H]2O[C@H](CO)[C@@H](O)[C@H](O)[C@@H]2O[C@H]2C[C@](C)(N)[C@H](O)[C@H](C)O2)Oc2ccc(cc2Cl)[C@H]1O`, the Potency entry is “inactive”.

For the compound `COc1cccc2c1C(=O)c1c(O)c3c(c(O)c1C2=O)C[C@@](O)(C(=O)CO)C[C@@H]3O[C@H]1C[C@H](N)[C@@H](O)[C@H](C)O1`, the Potency is 526 nM (active). Under `FC(F)c1nc2ccccc2n1-c1nc(N2CCOCC2)nc(N2CCOCC2)n1` stands 209 nM (active); under `CCOc1cc2ncc(C#N)c(Nc3ccc(OCc4ccccn4)c(Cl)c3)c2cc1NC(=O)C=CCN(C)C`, 132 nM (active). Under `O=C(O)CCCCCC(=O)NN=C1CCCC1` stands “inactive”; under `Cc1cc(-c2nnc3n2CCCCC3)c(C)n1-c1ccccc1`, “inactive”. As for `N#CC(=C(O)c1ccc(Cl)cc1Cl)c1nc2cc(Cl)ccc2c(=O)[nH]1`, the entry is “inactive”; as for `CCC(C(=O)O)C1CCC(C)C(C(C)C(O)C(C)C(=O)C(CC)C2OC3(C=CC(O)[C@@]4(CC[C@](C)(C5CC[C@@](O)(CC)C(C)O5)O4)O3)C(C)CC2C)O1` (stereo not given in full), 5900 nM (active).

On to `COc1cc(C(=O)NC2CCN(C)CC2)ccc1Nc1ncc2c(n1)N(C1CCCC1)CCC(=O)N2C(C)C`, for which the Potency was 20900 nM (active). Under `COc1ccc(Nc2nccc(NCCO)n2)cc1` stands “inactive”; under `CS[C@H]1SC[C@@H]2C(=O)N(C)[C@H](C(C)C)C(=O)OC[C@H](NC(=O)c3cnc4ccccc4n3)C(=O)N[C@H](C)C(=O)N(C)[C@@H]1C(=O)N(C)[C@H](C(C)C)C(=O)OC[C@H](NC(=O)c1cnc3ccccc3n1)C(=O)N[C@H](C)C(=O)N2C`, 7.4 nM (active). With `CCN(CC)CCCCNc1ncc2c(n1)N(C)C(=O)N(c1c(Cl)c(OC)cc(OC)c1Cl)C2`, the Potency was 13200 nM (active). Under `CC(C)(O)Cn1c(NC(=O)c2ccc(-c3cn[nH]c3)s2)nc2cc(CN3CCOCC3)ccc21` stands 743 nM (active); under `COC1=C2C[C@@H](C)C[C@H](OC)[C@@H](O)[C@@H](C)C=C(C)[C@H](OC(N)=O)[C@@H](OC)C=CC=C(C)C(=O)NC(=CC1=O)C2=O`, 209 nM (active). Under `C=C1C[C@@]2(O)O[C@@]3(C[C@H]2C(C)C)[C@H](C)CC[C@H]13` stands “inactive”; under `C[C@@]12C[C@@]3(O)O[C@@H](O1)[C@]1(COC(=O)c4ccccc4)[C@@H]3C[C@@]12O[C@@H]1O[C@H](CO)[C@@H](O)[C@H](O)[C@@H]1O`, “inactive”. For the compound `Nc1nc(N)c2nc(-c3cccc(O)c3)c(-c3cccc(O)c3)nc2n1`, the Potency was 4180 nM (active). As for `CCN(CC)CCNC(=O)c1c(C)[nH]c(C=C2C(=O)Nc3ccc(F)cc32)c1C`, the figure is 3030 nM (active); as for `CCOc1cc2c(c(F)c1OCC)C(=N)N(CC(=O)c1cc(N3CCOCC3)c(OC)c(C(C)(C)C)c1)C2`, 8330 nM (active). As for `Cc1cnc(NC(=O)Nc2cc(Br)c(C)cc2OC[C@@H]2CNCCO2)cn1`, the figure is 1660 nM (active); as for `Cc1nc(NC(=O)N2CCC[C@@H]2C(N)=O)sc1-c1ccnc(C(C)(C)C(F)(F)F)c1`, 3320 nM (active); as for `CC(=O)N1CCN(c2ccc(OCc3nn(C)c(C)c3-c3cccc4c(CCCOc5cccc6ccccc56)c(C(=O)O)n(Cc5cccnc5)c34)cc2)CC1`, 235 nM (active). Regarding `CCC(C=C[C@@H]1OC(=O)C=C[C@H]1C)=C[C@H](C)CC=CC(C)=C[C@@H](C)C(=O)[C@@H](C)[C@H](O)[C@@H](C)CC(C)=CC(=O)O`, the Potency is 24.7 nM (active). With `CCS(=O)(=O)Nc1ccc2[nH]c(O)c(C(=Nc3ccc(CN4CCCCC4)cc3)c3ccccc3)c2c1`, the Potency was 1320 nM (active). Regarding `C#C[C@]1(O)CC[C@@H]2[C@@H]3CCC4=CC(=O)CC[C@@H]4[C@H]3CC[C@@]21CC`, the Potency entry was “inactive”. Under `COc1cccc2c1C(=O)c1c(O)c3c(c(O)c1C2=O)C[C@@](O)(C(=O)CO)C[C@H]3O[C@H]1C[C@H](N)[C@H](O)[C@H](C)O1` stands 296 nM (active); under `C=CCNc1c(O)cc2c(O)c1C[C@@H](C)C[C@H](OC)[C@@H](O)[C@@H](C)C=C(C)[C@H](OC(N)=O)[C@@H](OC)C=CC=C(C)C(=O)N2`, 418 nM (active); under `COc1cccc2c1C(=O)c1c(O)c3c(c(O)c1C2=O)C[C@@](O)(C(=O)CO)C[C@@H]3O[C@H]1C[C@H](N)[C@H](OC2CCCCO2)[C@H](C)O1` (stereo not given in full), 1870 nM (active). In the case of `O=C1NC(O)CCN1[C@@H]1O[C@H](CO)[C@H](O)[C@H]1O` (stereo not given in full), the Potency is 11800 nM (active). In the case of `CCCc1nc(C(C)(C)O)c(C(=O)O)n1Cc1ccc(-c2ccccc2-c2nn[nH]n2)cc1`, the Potency entry was “inactive”. For the compound `CCCCOc1ccc(C(=O)Nc2ccc(F)cc2F)cc1`, the Potency result is “inactive”. Under `CCNC(=O)c1cc2c(-c3cc(OCCN4CCCC4)c(Cl)cc3Cl)nc(N)nc2s1` stands 833 nM (active). Take `OC[C@H]1OC(O)C[C@@H](O)[C@H]1O` (stereo not given in full): the Potency result is “inactive”. As to `COc1ccc(C[C@@H](C)[C@@H](C)Cc2ccc(OC)c(OC)c2)cc1OC`, the Potency is 187 nM (active). As for `NC1=N[C@H]2[C@H](CS[C@H]2CCCCC(=O)O)N1`, the Potency entry is “inactive”.

Take `OCCN1C[C@H](O)[C@@H](O)[C@H](O)[C@@H]1CO`: the Potency result is “inactive”. As for `Oc1cc(-c2nc(-c3ccccc3)[nH]c2-c2ccncc2)ccc1Cl`, the figure is 2350 nM (active).

For the origin of these results see PubChem BioAssay (NCATS).
